Screens (PubChem BioAssay)
Sampled rows, rich in hits. Any-hit rate of the full collection: about 12%.
BAZ2B block – BAZ2B (human) inhibition; Q9UIF8; AlphaScreen BAZ2B-H3K14Ac peptide displacement; Potency, µM (titrated, usually from 114 µM), for inactives: at the top dose activity change, negative = inhibition, hits mostly inhibitors; 360,000 compounds, 4.4% hits; also: % is scaled to controls: 0 for no effect and ±100 for the full control effect; nearly all actives have a fitted effect of over 60% in size
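Compounds, titrated to a top concentration of 110 uM, were incubated 30 min at room temperature with preformed BAZ2B/acetyl-K14 H3 peptide complex (50 nM each). Proximity signal was measured by AlphaScreen after 20 min with beads.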
HP1b chromo inh – inhibitors of HP1-beta chromodomain binding to methylated histone tails; P83916; AlphaScreen HP1-beta / biotin-H3K9me3 peptide binding; Potency, µM (doses to about 114 µM), for inactives: top-dose activity change, negative = inhibition, most hits filed as inhibitors; 390,000 compounds, 0.56% hits; AID 540317; also: nearly all actives have a fitted effect of over 70% in size
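AlphaScreen: HP1-beta (50 nM) preformed 30 min with biotin-H3(1-18)K9me3 peptide (50 nM) in PBS pH 7.4, 0.01% Tween-20. Compound added for 30 min at RT, then streptavidin donor/nickel chelate acceptor beads (10 ug/mL) for 30 min.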
JMJD2A Tudor inh – blocks the human JMJD2A Tudor domain; Potency, µM (series often up to 114 µM), without a hit: top-dose activity change, negative = inhibition, hits mostly inhibitors; AlphaScreen JMJD2A-Tudor / H3K4me3 peptide binding; 390,000 compounds, 4.4% hits; O75164; also: % is scaled to controls: 0 for no effect and ±100 for the full control effect; nearly all actives have a fitted effect of over 50% in size
Sfp inh – inhibitors of Bacillus subtilis Sfp phosphopantetheinyl transferase | Potency, µM, for the others: largest response in the series, negative = inhibition, usual class: inhibitors | Biochemical Sfp PPTase activity, qHTS | 310,000 compounds, 3.5% hits;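 also: the enzyme is Sfp with the accession as filed and its product quenches rhodamine fluorescence; 0% = enzyme reaction without inhibitor and -100% = no enzyme wells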
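Sfp 15 nM + cpd, 15 min RT; start w/ rhodamine-CoA 5 uM, BHQ-2-YbbR 12.5 uM (final); 50 mM Hepes pH 7.6, 10 mM MgCl2, 0.01% NP-40, 0.01% BSA; read 525/598 nm at 0 and 30 min.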
G9a block – G9a (human) methyltransferase inhibition. Q96KQ7. G9a H3K9 monomethylation, AlphaScreen, 2 h. Potency, µM (highest dose often 102 µM), without a hit: at the top dose activity, negative = inhibition, most hits filed as inhibitors. 350,000 compounds, 8.8% hits. AID 504332; also: % is scaled to controls: 0 for no effect and ±100 for the full control effect; nearly all actives have a fitted effect of over 75% in size
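Readings reflect AlphaScreen signal from monomethyl-H3K9 antibody detection. HMT at 20 nM; substrate b-H3K9 500 nM; cofactor SAM 20 uM; 2 h RT reaction; compounds tested as titrations in qHTS with 15 min preincubation.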
The depositor's hits bear a star; ? = inconclusive; · = not tested or not shown; [ ] = another dose, or the depositor's remark. Calls follow the shape of the dose curve; as a rule, active = well fitted curve in the direction sought with a large enough effect; inconclusive = small, poorly fitted or top-dose-only effect, or another doubt; inactive = no such curve, though single readings can be large; an effect the other way counts as inactive or inconclusive. Potency is read from the fitted curve at half-maximal effect.

SMILES	BAZ2B block	HP1b chromo inh	JMJD2A Tudor inh	Sfp inh	G9a block
Cc1ccc(N2C(=O)N(CC(=O)N3c4ccccc4CC3C)C(=O)C2C)cc1 (configuration not stated)	-4.6%	15.7%	-15.9%	·	44.7µM*
Cc1cc(C(c2nnnn2Cc2ccccc2)N2CCOCC2)c(C)n1-c1ccc2c(c1)OCO2 (configuration not stated)	?	?	?	28.2µM*	39.8µM*
Cc1cc([N+](=O)[O-])ccc1NC(=O)CN1CCN(Cc2ccccc2)CC1	?	16.2%	-22.6%	16.0%	5.1%
O=C(NCCO)C1CCN(C(=O)c2ccc(-c3ccccc3)cc2)CC1	3.2%	35.6%	-6.6%	7.8%	-20.2%
COc1ccc(-n2c(SCC(=O)Nc3ncc(Cl)cc3Cl)nc3ccccc32)cc1	-28.8%	·	·	?	44.7µM*
O=C(NCN1CCN(c2ccccn2)CC1)c1cnccn1	-0.3%	34.0%	2.2%	7.0%	-1.1%[12.7 µM]
CCN1CCN(C(=O)c2cc(-c3ccc(Cl)s3)nc3ccccc23)CC1	-12.5%	34.9%	-12.8%	-9.5%	·
COc1cccc(CNC(=O)CCNC(=O)c2ccc(Br)o2)c1	-10.7%	-1.2%	?	15.6%	-3.7%[59 µM]
O=C(CN1CCN(Cc2ccccc2)CC1)Nc1ccc([N+](=O)[O-])cc1C(=O)Nc1ccccc1F	?	-14.7%	?	-0.9%	?
COc1cccc(-n2c(SCC(=O)NC(C)(C)C)nnc2-c2ccoc2C)c1	-5.5%	21.4%	-9.1%	6.2%	-4.6%
COCCN1C(=O)N(c2cccc(C)c2)C(=O)C1CC(=O)Nc1cc(OC)cc(OC)c1 (configuration not stated)	-17.2%	9.6%	-13.6%	3.4%	0.9%
OCC1OC(c2ccc3c(c2)OCO3)C=CC1Oc1ccc(C2CCCC2)cc1 (configuration not stated)	·	·	·	-3.3%	·
Nc1ncnc2c1ncn2[C@@H]1O[C@H](COP(=O)(O)OP(=O)(O)CP(=O)(O)O)[C@@H](O)[C@H]1O	·	·	·	1.3%	-4.6%[59 µM]
O=C1C2C3c4ccccc4C(c4ccccc43)C2C(=O)N1Cc1ccco1 (configuration not stated)	0.5%	44.1%	-18.9%	44.7µM*	?
COc1ccc(S(=O)(=O)N2CCOCC2)cc1NC(=O)COC(=O)C1=COCCO1	-4.1%	33.7%	-15.3%	18.9%	-5.0%[12.7 µM]
COc1ccc(NC(=O)CSc2nc(-c3ccc(C)cc3)cc(C(F)(F)F)c2C#N)cc1	-1.6%[57.1 µM]	37.3%	-9.9%[57.1 µM]	12.9%	27.9%
O=C(Nc1cc2c3c(c1)CC(=O)N3CCC2)c1cccc(F)c1	-21.4%	23.2%	-14.5%	·	-8.4%
O=[N+]([O-])c1ccc([N+](=O)[O-])c(Nc2ccc(N3CCOCC3)cc2)c1	17.8µM*	?	17.8µM*	10.7%	-35.0%[12.7 µM]
COC(=O)c1ccccc1NC(=O)COC(=O)[C@H](C)NC(N)=O	12.4%	-10.1%	-10.9%	-0.3%	?
Cc1ccc(S(=O)(=O)N2CCN(Cc3ccccc3Cl)CC2)cc1	44.7µM*	?	5.01µM*	·	1.26µM*
CC(C)CC(=O)NC(=S)Nc1ccccc1F	7.3%	20.1%	-6.4%	13.6%	-3.5%[59 µM]
O=C(N/N=C\c1cccc([N+](=O)[O-])c1O)C1COc2ccccc2O1 (configuration not stated)	35.5µM*	10.8%	?	14.8%	-2.7%[59 µM]
O=C(Cc1ccccc1[N+](=O)[O-])Nc1ccccc1C(=O)N1CCOCC1	8.1%	12.7%	-4.7%	9.1%	·
C#CCOCCOCCOCCNc1nc(N2CCN(C(=O)[C@H]([C@@H](C)CC)n3cc([C@@H](N)CC(C)C)nn3)CC2)nc(N2CCN(C(=O)[C@H](CCCCN)n3cc([C@@H](N)C(C)CC)nn3)CC2)n1 (some centres not stated)	79.4µM*	6.5%	79.4µM*	9.9%	-11.1%[12.7 µM]
COc1ccc(N2CCN(C(=O)COC(=O)CCc3ccccc3OC)CC2)cc1	-31.8%	-9.4%	-24.5%	·	11.2µM*
SMILES	BAZ2B block	HP1b chromo inh	JMJD2A Tudor inh	Sfp inh	G9a block
Cc1ccccc1Nc1ncnc2c1cnn2-c1ccccc1	7.6%	58.1%	-8.3%	?	-30.3%
COc1ccc(CNC2CCSc3ccccc32)cc1OC (configuration not stated)	50.1µM*	?	8.91µM*	-9.4%	10µM*
O=C(CCc1c[nH]c2ccccc12)N1CCN(c2ccc(O)cc2)CC1	-15.9%	?	-13.5%[11.4 µM]	?	35.5µM*
CN(Cc1ccon1)C(=O)CC1C(=O)NCCN1CC(C)(C)C (configuration not stated)	-6.1%	44.2%	-9.8%[11.4 µM]	11.9%	44.7µM*
Cn1c(SCc2cccc(Br)c2)nc2c1c(=O)[nH]c(=O)n2C	-0.4%	38.7%	-13.3%	8.3%	12.0%
Cc1cc(N2C(=O)C(O)=C(C(=O)c3ccco3)C2c2cccnc2)no1 (configuration not stated)	-5.2%	·	·	17.8%	24.7%[59 µM]
O=C(Nc1cccc2cccnc12)c1ccccc1	·	43.7%	11.6%	·	·
CS(=O)(=O)N1CCc2cc(-c3csc(NCC4CCCO4)n3)ccc21 (configuration not stated)	-5.6%	20.1%	-23.2%	50.1µM*	5.62µM*
COc1cc2[nH]c(=S)nc(NCCCOC(C)C)c2cc1OC	50.1µM*	23.5%	?	-20.1%	44.7µM*
CCOc1ccc(CCNC(=O)COC(=O)Cc2c[nH]c3ccccc23)cc1OCC	-24.8%	16.0%	-13.8%	·	?
COC(=O)c1ccc(N2CCc3ccccc32)c([N+](=O)[O-])c1	7.94µM*	?	14.1µM*	-10.1%	15.8µM*
NC(=O)c1cc(Cl)cn(-c2ccccc2)c1=O	-4.5%	24.8%	-12.4%	10.0%	0.8%
C=CCn1c(-c2ccoc2C)n[nH]c1=S	?	12.2%	-1.3%	3.9%	?
CCOC(=O)c1cc2c(ccn2C)n1CC(=O)N1CCC(Cc2ccccc2)CC1	25.1µM*	?	35.5µM*	-15.0%	39.8µM*
COc1cccc(N=c2oc3ccccc3cc2-c2nc3ccccc3[nH]2)c1	-32.8%	6.9%	31.6µM*	-15.4%	-4.0%[12.7 µM]
CCOC(=O)c1cnc2ccc(OCC)cc2c1NCc1ccccc1OC	48.8%	156.0%	45.9%	56.2µM*	27.1%[59 µM]
Cc1sc(NC(=O)CN2CCCC2)nc1-c1ccc2c(c1)CCN2C(=O)c1cccc(F)c1	?	-9.8%	?	-3.6%	?
O=C(Cc1ccccc1)NN1C(=O)/C(=C/c2ccccc2C(=O)O)SC1=S	-2.6%	26.5%	-18.1%	-21.8%	?
O=C(O)CC(NCc1ccco1)C(=O)Nc1cccc(O)c1 (configuration not stated)	-36.7%	-2.6%	3.16µM*	?	50.1µM*
CC(=O)N(C)c1ccc(NC(=O)Nc2ccc(Cl)cc2)cc1	·	55.0%	5.0%	·	·
CN1CCc2c(cc(O)c(O)c2Cl)C(c2cccc(Cl)c2)C1 (configuration not stated)	·	·	·	·	8.91µM*
C=CCN1C(=O)/C(=C/c2ccc(-c3ccc(F)cc3)o2)SC1=S	?	-20.4%	?	56.2µM*	?
CCOc1ccc(NC(=O)CC(NCc2ccccn2)C(=O)O)cc1 (configuration not stated)	1.41µM*	41.8%	11.2µM*	17.9%	?
COCC(C)n1c(C)cc(C(=O)COC(=O)c2c(C)nn(-c3ccccc3)c2C)c1C (configuration not stated)	?	?	?	-3.9%	50.1µM*
CCc1nnc(NC(=O)c2nc(S(=O)(=O)Cc3cccc(C)c3)ncc2Cl)s1	?	-14.9%[57 µM]	2.82µM*	56.2µM*	44.7µM*
S=c1[nH]nc(-c2ccccn2)n1/N=C/c1cccc2ccccc12	28.2µM*	?	5.62µM*	-12.2%	0.398µM*
